# Test results: PubChem BioAssay AID489042 (NMMLSC, 2010)
# Where “and” joins values, the source holds several entries; their conditions need not be identical. Equal entries are not always repeated. More than one record can exist for a structure, and the calls need not agree. Calls of active or inactive are those of the source. No stated cut-off is given here; in the data, active means inhibition score above about 11; inactive means the rest.
# Assay: yeast proliferation inhibition, dose response, BY4741, OD595, 24 h (AID 489042)
# Conditions: S. cerevisiae BY4741 growth, stronger effect = higher value
row,SMILES,inhibition score
1,COc1ccc2c3c(cccc13)N(C)N=C2C,10 (inactive)
2,CC(=O)Nc1ccc2nc3ccccc3nc2c1,0 (inactive)
3,COc1ccc2nc3ccccc3nc2c1,10 (inactive) and 21 (active)
4,O=C(Nc1ccc2nc3ccccc3nc2c1)c1ccc(Br)cc1,0 (inactive)
5,CC(=O)[C@@]1(O)CCC2C3CC[C@H]4C[C@@H](O)CC[C@]4(C)C3CC[C@@]21C (some centres undefined),0 (inactive)
6,CCC(=Nc1ccccc1O)C1=C(O)CC(c2ccccc2)CC1=O (centres undefined),10 (inactive)
7,COC(=O)c1cccc2nc3c(C(C)O)cccc3nc12 (centres undefined),0 (inactive)
8,CCN(CC)C(=O)c1ccc2nc3ccccc3nc2c1,0 (inactive)
9,Cc1cc(C)c2[nH]c3nc(SCC(=O)O)nnc3c2c1,0 (inactive)
10,CSc1nnc(-c2ccc([N+](=O)[O-])cc2)o1,0 (inactive)
11,O=C(Nc1ccc2nc3ccccc3nc2c1)c1ccccc1,21 (active)
12,FC(F)(F)c1nc2cc3nc4ccccc4[nH]c3cc2n1,0 (inactive)
13,CN(C)CCNc1ncnc2c1cnn2-c1ccc(Cl)cc1,0 (inactive)
14,COc1cccc2nc3cc(C)c(C)cc3nc12,10 (inactive)
15,CCc1nc(NC(C)(C)C)c2cnn(-c3ccccc3)c2n1,0 (inactive)
16,CC(C)(C)n1nc(-c2ccc(Cl)cc2)c2c(N)ncnc21,21 (active)
17,CSc1nnc2c3cc(F)ccc3n(C)c2n1,21 (active)
18,C#CCSc1nnc(-c2ccc([N+](=O)[O-])cc2)o1,0 (inactive)
19,CC(C)(C)Nc1ncnc2c1cnn2-c1ccccc1,10 (inactive)
20,NC(=O)CSc1nnc(-c2ccc([N+](=O)[O-])cc2)o1,0 (inactive)
21,CNC(=O)c1cccc2nc3ccccc3nc12,21 (active)
22,CCN(CC)C(=O)c1cccc2nc3ccccc3nc12,0 (inactive)
23,CC(C)(C)n1nc(-c2ccc(F)cc2)c2c(N)ncnc21,21 (active)
24,Cc1cc2nc3ccc(N(C)C)cc3nc2cc1N,0 (inactive)
25,Cc1cccc2nc3ccccc3nc12,10 (inactive)
26,c1ccc2nc3ccccc3nc2c1,21 (active)
27,CCN(CC)C(=O)CSc1nnc(-c2cccc(OC)c2)o1,0 (inactive)
28,N#CC(c1nc2ccccc2nc1N1CCCC1)S(=O)(=O)c1ccccc1 (centres undefined),0 (inactive)
29,C[C@@]12C(=O)OC(=O)[C@]1(C)C1CCC2O1,21 (active)
